# How the values were obtained:
# Experiment in all cases: PBM; 200 nM protein, PBS
# Conditions in all cases: dsDNA, one strand shown
# HESX1 [1] = target: HESX1 (Homo sapiens, UniProt Q9UBX0 95-180, R165K)
# HESX1 [2] = target: HESX1 (Homo sapiens, UniProt Q9UBX0 95-180)
# HESX1 [3] = target: HESX1 (Homo sapiens, UniProt Q9UBX0 95-180, R109Q)
# HESX1 [4] = target: HESX1 (Homo sapiens, UniProt Q9UBX0 95-180, P111T)
# HESX1 [5] = target: HESX1 (Homo sapiens, UniProt Q9UBX0 95-180, F115L)
# Sequence of HESX1 (Homo sapiens, UniProt Q9UBX0 95-180, F115L) (Q9UBX0 95-180 F115L): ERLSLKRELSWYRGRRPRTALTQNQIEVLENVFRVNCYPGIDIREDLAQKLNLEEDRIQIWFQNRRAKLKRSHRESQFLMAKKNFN
# Sequence of HESX1 (Homo sapiens, UniProt Q9UBX0 95-180) (Q9UBX0 95-180): as the sequence (Q9UBX0 95-180 F115L) above, with L21F counted along it
# Sequence of HESX1 (Homo sapiens, UniProt Q9UBX0 95-180, R109Q) (Q9UBX0 95-180 R109Q): as the sequence (Q9UBX0 95-180 F115L) above, with R15Q, L21F counted along it
# Sequence of HESX1 (Homo sapiens, UniProt Q9UBX0 95-180, P111T) (Q9UBX0 95-180 P111T): as the sequence (Q9UBX0 95-180 F115L) above, with P17T, L21F counted along it
# Sequence of HESX1 (Homo sapiens, UniProt Q9UBX0 95-180, R165K) (Q9UBX0 95-180 R165K): as the sequence (Q9UBX0 95-180 F115L) above, with L21F, R71K counted along it
Sequence,binding signal (HESX1 [1]),binding signal (HESX1 [2]),binding signal (HESX1 [3]),binding signal (HESX1 [4]),binding signal (HESX1 [5])
CGCTCCTC,"6.29 upbm affinity estimate (log intensity, higher = more binding, comparable within an allelic series)","6.25 upbm affinity estimate (log intensity, higher = more binding, comparable within an allelic series)","6.53 upbm affinity estimate (log intensity, higher = more binding, comparable within an allelic series)","6.33 upbm affinity estimate (log intensity, higher = more binding, comparable within an allelic series)","6.5 upbm affinity estimate (log intensity, higher = more binding, comparable within an allelic series)"
GAAGTCGC,"6.48 upbm affinity estimate (log intensity, higher = more binding, comparable within an allelic series)","6.36 upbm affinity estimate (log intensity, higher = more binding, comparable within an allelic series)","6.51 upbm affinity estimate (log intensity, higher = more binding, comparable within an allelic series)","6.43 upbm affinity estimate (log intensity, higher = more binding, comparable within an allelic series)","6.56 upbm affinity estimate (log intensity, higher = more binding, comparable within an allelic series)"
CCGAGTCG,"6.6 upbm affinity estimate (log intensity, higher = more binding, comparable within an allelic series)","6.58 upbm affinity estimate (log intensity, higher = more binding, comparable within an allelic series)","6.45 upbm affinity estimate (log intensity, higher = more binding, comparable within an allelic series)","6.56 upbm affinity estimate (log intensity, higher = more binding, comparable within an allelic series)","6.36 upbm affinity estimate (log intensity, higher = more binding, comparable within an allelic series)"
CGTGCCAC,"6.27 upbm affinity estimate (log intensity, higher = more binding, comparable within an allelic series)","6.24 upbm affinity estimate (log intensity, higher = more binding, comparable within an allelic series)","6.45 upbm affinity estimate (log intensity, higher = more binding, comparable within an allelic series)","6.56 upbm affinity estimate (log intensity, higher = more binding, comparable within an allelic series)","6.43 upbm affinity estimate (log intensity, higher = more binding, comparable within an allelic series)"
AGCCGAGC,"6.4 upbm affinity estimate (log intensity, higher = more binding, comparable within an allelic series)","6.26 upbm affinity estimate (log intensity, higher = more binding, comparable within an allelic series)","6.48 upbm affinity estimate (log intensity, higher = more binding, comparable within an allelic series)","6.46 upbm affinity estimate (log intensity, higher = more binding, comparable within an allelic series)","6.45 upbm affinity estimate (log intensity, higher = more binding, comparable within an allelic series)"
AATACATA,"7.62 upbm affinity estimate (log intensity, higher = more binding, comparable within an allelic series)","7.7 upbm affinity estimate (log intensity, higher = more binding, comparable within an allelic series)","7.3 upbm affinity estimate (log intensity, higher = more binding, comparable within an allelic series)","7.6 upbm affinity estimate (log intensity, higher = more binding, comparable within an allelic series)","7.4 upbm affinity estimate (log intensity, higher = more binding, comparable within an allelic series)"
ACTCAATA,"7.78 upbm affinity estimate (log intensity, higher = more binding, comparable within an allelic series)","7.87 upbm affinity estimate (log intensity, higher = more binding, comparable within an allelic series)","7.28 upbm affinity estimate (log intensity, higher = more binding, comparable within an allelic series)","7.59 upbm affinity estimate (log intensity, higher = more binding, comparable within an allelic series)","7.33 upbm affinity estimate (log intensity, higher = more binding, comparable within an allelic series)"
GCCTGGCC,"6.59 upbm affinity estimate (log intensity, higher = more binding, comparable within an allelic series)","6.61 upbm affinity estimate (log intensity, higher = more binding, comparable within an allelic series)","6.46 upbm affinity estimate (log intensity, higher = more binding, comparable within an allelic series)","6.51 upbm affinity estimate (log intensity, higher = more binding, comparable within an allelic series)","6.6 upbm affinity estimate (log intensity, higher = more binding, comparable within an allelic series)"
CCAGCCCA,"6.4 upbm affinity estimate (log intensity, higher = more binding, comparable within an allelic series)","6.43 upbm affinity estimate (log intensity, higher = more binding, comparable within an allelic series)","6.47 upbm affinity estimate (log intensity, higher = more binding, comparable within an allelic series)","6.48 upbm affinity estimate (log intensity, higher = more binding, comparable within an allelic series)","6.55 upbm affinity estimate (log intensity, higher = more binding, comparable within an allelic series)"
AGCACGCT,"6.37 upbm affinity estimate (log intensity, higher = more binding, comparable within an allelic series)","6.39 upbm affinity estimate (log intensity, higher = more binding, comparable within an allelic series)","6.5 upbm affinity estimate (log intensity, higher = more binding, comparable within an allelic series)","6.4 upbm affinity estimate (log intensity, higher = more binding, comparable within an allelic series)","6.46 upbm affinity estimate (log intensity, higher = more binding, comparable within an allelic series)"
AGGAGCTG,"6.51 upbm affinity estimate (log intensity, higher = more binding, comparable within an allelic series)","6.45 upbm affinity estimate (log intensity, higher = more binding, comparable within an allelic series)","6.4 upbm affinity estimate (log intensity, higher = more binding, comparable within an allelic series)","6.4 upbm affinity estimate (log intensity, higher = more binding, comparable within an allelic series)","6.28 upbm affinity estimate (log intensity, higher = more binding, comparable within an allelic series)"
CCGCTCCC,"6.47 upbm affinity estimate (log intensity, higher = more binding, comparable within an allelic series)","6.49 upbm affinity estimate (log intensity, higher = more binding, comparable within an allelic series)","6.46 upbm affinity estimate (log intensity, higher = more binding, comparable within an allelic series)","6.35 upbm affinity estimate (log intensity, higher = more binding, comparable within an allelic series)","6.43 upbm affinity estimate (log intensity, higher = more binding, comparable within an allelic series)"
ACGCCTAC,"6.48 upbm affinity estimate (log intensity, higher = more binding, comparable within an allelic series)","6.44 upbm affinity estimate (log intensity, higher = more binding, comparable within an allelic series)","6.44 upbm affinity estimate (log intensity, higher = more binding, comparable within an allelic series)","6.5 upbm affinity estimate (log intensity, higher = more binding, comparable within an allelic series)","6.46 upbm affinity estimate (log intensity, higher = more binding, comparable within an allelic series)"
CCGTCGTC,"6.45 upbm affinity estimate (log intensity, higher = more binding, comparable within an allelic series)","6.42 upbm affinity estimate (log intensity, higher = more binding, comparable within an allelic series)","6.4 upbm affinity estimate (log intensity, higher = more binding, comparable within an allelic series)","6.44 upbm affinity estimate (log intensity, higher = more binding, comparable within an allelic series)","6.26 upbm affinity estimate (log intensity, higher = more binding, comparable within an allelic series)"
